Assay results reported in publication PMC11006913.

target: NKX2-5 (Homo sapiens, UniProt P52952 125-210); test: PBM; 200 nM protein, PBS; settings: dsDNA, one strand shown
Sequence (P52952 125-210): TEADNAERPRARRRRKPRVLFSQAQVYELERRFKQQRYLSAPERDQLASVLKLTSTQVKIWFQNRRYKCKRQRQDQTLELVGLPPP

Row | Sequence | binding signal
1 | CCTCCGGA | 8.86 upbm affinity estimate (log intensity, higher = more binding, comparable within an allelic series)
2 | CTGGCCGA | 8.74 upbm affinity estimate (log intensity, higher = more binding, comparable within an allelic series)
3 | ACACTTAG | 12.5 upbm affinity estimate (log intensity, higher = more binding, comparable within an allelic series)
4 | AGCCCAGG | 8.63 upbm affinity estimate (log intensity, higher = more binding, comparable within an allelic series)
5 | AAGTGGCG | 12.2 upbm affinity estimate (log intensity, higher = more binding, comparable within an allelic series)
6 | ACACGTGT | 9.25 upbm affinity estimate (log intensity, higher = more binding, comparable within an allelic series)
7 | CAGCGTCC | 8.65 upbm affinity estimate (log intensity, higher = more binding, comparable within an allelic series)
8 | GTCCCAGA | 8.98 upbm affinity estimate (log intensity, higher = more binding, comparable within an allelic series)
9 | AAGTGGCC | 12.4 upbm affinity estimate (log intensity, higher = more binding, comparable within an allelic series)
10 | CGTTCCGC | 8.75 upbm affinity estimate (log intensity, higher = more binding, comparable within an allelic series)
11 | CCAGCAGC | 8.73 upbm affinity estimate (log intensity, higher = more binding, comparable within an allelic series)
12 | AAGTGGGT | 12.3 upbm affinity estimate (log intensity, higher = more binding, comparable within an allelic series)
13 | CACTTACC | 12.3 upbm affinity estimate (log intensity, higher = more binding, comparable within an allelic series)
14 | CTAAGTAC | 12.2 upbm affinity estimate (log intensity, higher = more binding, comparable within an allelic series)
15 | CGTCGGTC | 8.91 upbm affinity estimate (log intensity, higher = more binding, comparable within an allelic series)
16 | CAAGTGGG | 12.3 upbm affinity estimate (log intensity, higher = more binding, comparable within an allelic series)
17 | CCACGGCG | 8.47 upbm affinity estimate (log intensity, higher = more binding, comparable within an allelic series)
18 | CCGACGCA | 8.7 upbm affinity estimate (log intensity, higher = more binding, comparable within an allelic series)
19 | TAAGTGCA | 12.4 upbm affinity estimate (log intensity, higher = more binding, comparable within an allelic series)

Row | Sequence | binding signal
20 | CTAAGTGC | 12.7 upbm affinity estimate (log intensity, higher = more binding, comparable within an allelic series)
21 | CGGTGGAG | 9.08 upbm affinity estimate (log intensity, higher = more binding, comparable within an allelic series)
22 | ACAATTAC | 11 upbm affinity estimate (log intensity, higher = more binding, comparable within an allelic series)
23 | CACTTAGG | 12.5 upbm affinity estimate (log intensity, higher = more binding, comparable within an allelic series)
24 | CACTTGTA | 12.3 upbm affinity estimate (log intensity, higher = more binding, comparable within an allelic series)
25 | CACACTTA | 12.4 upbm affinity estimate (log intensity, higher = more binding, comparable within an allelic series)
26 | AAGTGCCT | 12.3 upbm affinity estimate (log intensity, higher = more binding, comparable within an allelic series)
27 | GCGCGTCC | 8.91 upbm affinity estimate (log intensity, higher = more binding, comparable within an allelic series)
28 | CGACTGGC | 8.72 upbm affinity estimate (log intensity, higher = more binding, comparable within an allelic series)
29 | CAGGTCGC | 9.21 upbm affinity estimate (log intensity, higher = more binding, comparable within an allelic series)
30 | GAAGTGGA | 11.8 upbm affinity estimate (log intensity, higher = more binding, comparable within an allelic series)
31 | ACTAAGTG | 12.3 upbm affinity estimate (log intensity, higher = more binding, comparable within an allelic series)
32 | AGTCCTTA | 11.2 upbm affinity estimate (log intensity, higher = more binding, comparable within an allelic series)
33 | AAGTGGGC | 12.3 upbm affinity estimate (log intensity, higher = more binding, comparable within an allelic series)
34 | AGCACTTG | 12.3 upbm affinity estimate (log intensity, higher = more binding, comparable within an allelic series)
35 | CCAGCAGG | 8.77 upbm affinity estimate (log intensity, higher = more binding, comparable within an allelic series)
36 | GCGGCCAC | 8.78 upbm affinity estimate (log intensity, higher = more binding, comparable within an allelic series)
37 | CGACCTCG | 9.16 upbm affinity estimate (log intensity, higher = more binding, comparable within an allelic series)

target: NKX3-2 (Homo sapiens, UniProt P78367 192-278); test: PBM; 200 nM protein, PBS; settings: dsDNA, one strand shown
Sequence (P78367 192-278): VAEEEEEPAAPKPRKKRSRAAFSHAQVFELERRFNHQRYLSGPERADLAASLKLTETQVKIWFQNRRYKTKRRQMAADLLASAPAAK

Row | Sequence | binding signal
38 | ACACTTAG | 12.8 upbm affinity estimate (log intensity, higher = more binding, comparable within an allelic series)
39 | AGCCCAGG | 10.1 upbm affinity estimate (log intensity, higher = more binding, comparable within an allelic series)
40 | AAGTGGCG | 12.8 upbm affinity estimate (log intensity, higher = more binding, comparable within an allelic series)
41 | AAGTGGCC | 13.1 upbm affinity estimate (log intensity, higher = more binding, comparable within an allelic series)
42 | AAGTGGGT | 12.8 upbm affinity estimate (log intensity, higher = more binding, comparable within an allelic series)
43 | CACTTACC | 12.8 upbm affinity estimate (log intensity, higher = more binding, comparable within an allelic series)
44 | CTAAGTAC | 12.6 upbm affinity estimate (log intensity, higher = more binding, comparable within an allelic series)
45 | TAAGTGCA | 12.9 upbm affinity estimate (log intensity, higher = more binding, comparable within an allelic series)
46 | CTAAGTGC | 13 upbm affinity estimate (log intensity, higher = more binding, comparable within an allelic series)
47 | CACTTAGG | 13 upbm affinity estimate (log intensity, higher = more binding, comparable within an allelic series)
48 | CACACTTA | 12.7 upbm affinity estimate (log intensity, higher = more binding, comparable within an allelic series)
49 | GCACTTAC | 12.8 upbm affinity estimate (log intensity, higher = more binding, comparable within an allelic series)
50 | AAGTGCCT | 12.6 upbm affinity estimate (log intensity, higher = more binding, comparable within an allelic series)
51 | GCGCGTCC | 10.6 upbm affinity estimate (log intensity, higher = more binding, comparable within an allelic series)
52 | GAAGTGGA | 12.6 upbm affinity estimate (log intensity, higher = more binding, comparable within an allelic series)
53 | ACTAAGTG | 12.9 upbm affinity estimate (log intensity, higher = more binding, comparable within an allelic series)
54 | AAGTGGGC | 12.9 upbm affinity estimate (log intensity, higher = more binding, comparable within an allelic series)
